# Source: PubChem BioAssay AID624287 (National Center for Advancing Translational Sciences (NCATS), 2012)
# Screen size: about 340,000 compounds; about 420 (0.12%) were called active. Another 10% or so got no clear call; they are omitted. The entries come from a sample that favours actives as a whole. Values without a mark were called inactive. Calls come from the whole dose curve; as a rule, active = well fitted activation curve with a large enough effect; inconclusive = small, poorly fitted or top-dose-only effect, or another doubt; inactive = no such curve, though single readings can be large or run the other way; cell line not stated here.
# Assay: qHTS for Agonist of gsp, the Etiologic Mutation Responsible for Fibrous Dysplasia/McCune-Albright Syndrome: qHTS; note: nearly all actives have a fitted effect of over 60% in size;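 for activation (cAMP increase): phosphodiesterase inhibitor Ro 20-1724 added with compounds to block cAMP breakdown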
# Conditions: gsp mutant cells, cAMP HTRF, 30 min; series mostly up to 76.9 µM; activation (cAMP increase): at the top concentration
# From the text: McCune-Albright syndrome (MAS) is a rare disease caused by somatic mutations in Gsgsp), a widely expressed protein central in signal transduction from G-coupled protein receptors (GPCRs). The disease symptoms are diverse, owing to the fact that the patients are mosaics with varying degrees of tissue involvement. Greater than 90% of the mutations in Gs in MAS occur at the R201 position and are equally divided between R201H and R201C. The R201 residue is central in the intrinsic GTPase activity of Gs and the H and C mutations lead to loss of, or impairment of, the GTPase activity. The intrinsic GTPase activity is necessary to terminate the interaction between Gs and adenylate cyclase, and to terminate the cAMP-mediated signaling of the given GPCR pathway. Thus, these activating mutations lead to ligand-independent activation of GPCR pathways. The tissue phenotype is determined by the role of Gs in the function of a given cell, and excess Gs/cAMP signaling in that cell. For example, pituitary somatotrophs overproduce growth hormone in a growth hormone releasing hormone-independent fashion, and gigantism/acromegaly ensues. Skeletal stem cells in the bone marrow behave as if they are under constant parathyroid hormone stimulation and fail to differentiate into osteoblasts and osteocytes, and proliferate as immature osteogenic cells and lead to the marrow fibrosis of fibrous dysplasia of bone. The goal of this project is to identify molecules with stimulatory activity at gsp mutations that will not only allow for in-depth study of the underlying molecular and cellular pathophysiology, but also serve as compounds from which drugs to treat FD/MAS can be developed NIH Chemical Genomics Center [NCGC] NIH Molecular Libraries Probe Centers Network [MLPCN] MLPCN Grant: IRP-FT-DE-2011-01 Assay Submitter (PI): Michael Collins, NIDCR
# 1.#Seed 2000 cells/well in 6 ul DMEM 10% FBS, 1% Pen/Strep, 0.5 mg/ml G418 2.#Incubate 16-24 hr at 37C, 5% CO2, 95% humidity 3.#Aspirate leaving 1 ul residual volume 4.#Dispense 5 ul/well DPBS + 1 mM CaCl2, 0.5 mM MgCl2, 0.05% BSA, 0.005% Tween 20 5.#Aspirate leaving 2 ul residual volume 6.#Dispense 23 nl/well compounds in DMSO 7.#Dispense 1 ul/well 300 uM Ro-20174 in DMEM 10% FBS 8.#Incubate 30 min at 37C, 5% CO2, 95% humidity 9.#Dispense 1.5 ul/well HTRF reagent: cAMP-d2 in lysis buffer 10.#Dispense 1.5 ul/well HTRF reagent: anti-cAMP antibody-K in lysis buffer 11.#Incubate 30 min at room temperature 12.#Detect HTRF signal using EnVision plate reader
# Potency is the fitted concentration of half-maximal effect.
SMILES,activation (cAMP increase),Potency
O=C(COC(=O)Cc1ccc(Cl)cc1Cl)NCc1ccco1,-9.6%,
CC(=O)Nc1ccc(C=Cc2ccc([N+](=O)[O-])cc2)cc1,-3.38%,
Cc1ccc(NC(=O)Cn2sc3ccccc3c2=O)cc1,3.51%,
COc1ccc(-c2c3c(=O)n(C)c(=O)n(C)c3cn2NC(C)=O)cc1,3.24%,
CC1=C(C(=O)Nc2cccc(C(=O)NCC(C)c3ccccc3)c2)SCCO1 (stereo unspecified),10.4%,
COCCn1c(SCC(=O)Nc2ccc(F)cc2F)nc2c(c1=O)SCC2,-23.6%,
COCOCCn1cc(CN2CCS(=O)(=O)N(Cc3ccc(-c4ccc(OC)cc4)cc3)C(CC(C)C)C2=O)nn1 (stereo unspecified),-115%,
CC(OC(=O)c1ccc(NC(=O)CC#N)cc1)C(=O)Nc1ccc(S(=O)(=O)N2CCCC2)cc1 (stereo unspecified),-14.8%,
Cn1c(=O)c2cn(-c3cccc4ccccc34)cc2n(C)c1=O,-9.96% [at 15.4 µM],
O=C1[C@H]2[C@@H](c3ccc(C(F)(F)F)cc3)N[C@]3(CCCN(Cc4ccc(Cl)cc4)C3=O)[C@H]2C(=O)N1Cc1ccccc1,1.18%,
C=CCn1c2ccccc2c2nnc(SC(CC)C(=O)Nc3nc(C)c(C(=O)OCC)s3)nc21 (stereo unspecified),-52.6%,
CCOC(=O)C=Cc1ccc(C(=O)OCC)[nH]1,-46.9%,
N#CCCC(C#N)(c1cccnc1)N1CCOCC1 (stereo unspecified),5.47%,
Cc1ccc(C(=O)N2CCCc3ccccc32)c(Cl)c1,5.11%,
CC1(C)NC(=O)N(CC(=O)Nc2ccc(-c3ccccc3)cc2)C1=O,-25.4%,
COc1ccc(C(=O)Nc2cccc(NC(=O)c3ccc(OC)cc3OC)n2)c(OC)c1,,15.8 µM (active)
COC(=O)C[C@H]1C[C@@H]2c3cc(N(C)C)ccc3O[C@@H]2[C@H](CO)O1,-18.9%,
O=C(Nc1ccc(S(=O)(=O)Nc2ncccn2)cc1)c1cncc(Br)c1,-25.9%,
CC(C)n1ncc2c(C(=O)N3CCN(Cc4cccs4)CC3)cc(C3CC3)nc21,7.9%,
C[C@@H]1CN([C@@H](C)CO)C(=O)c2cc(Br)cnc2O[C@H]1CN(C)Cc1ccc(-c2ccccc2)cc1,-22.2%,
Cc1ccc([C@H]2N[C@]3(CCCN(Cc4ccccc4)C3=O)[C@H]3C(=O)N(Cc4ccccc4)C(=O)[C@@H]23)cc1,-54.9%,
CC1CCCC(NC(=O)COC(=O)c2ccccc2C(=O)N(C)C2CCCCC2)C1C (stereo unspecified),-11.9%,
Cc1cc(C)c2c(=O)n3c(nc2c1)C(CC(C)C)NC(=O)c1cc2ccccc2cc1-3 (stereo unspecified),4.39%,
CS(=O)(=O)c1sc2nc(-c3ccccc3)cc(-c3ccccc3)c2c1N,,7.08 µM (active)

SMILES,activation (cAMP increase),Potency
COc1ccc(S(=O)(=O)N2CCC(C(=O)NCCC(=O)Nc3ccccc3OC)CC2)cc1,-127%,
COc1cccc2c1OCC(CN1CCN(C3CCCCC3)C(CCO)C1)=C2 (stereo unspecified),,7.94 µM (active)
COc1ccc(/C=C2\SC(=S)N(CCC(=O)N3CCOCC3)C2=O)cc1OC,-44.9%,
CCc1cccc(CC)c1N1C(=O)CC(Sc2ccccc2N)C1=O (stereo unspecified),-34.3%,
CCCc1nc(SCC(=O)N2CCCC2)c2c(=O)n(C)c(=O)n(C)c2n1,26%,
Cc1csc(SCC(=O)Nc2ccc(C)c(S(=O)(=O)N(C)C)c2)n1,-20.6%,
CC1(c2cccc(N)c2)OCCO1,6.78%,
O=S1(=O)CCN(C2CCCCCCCCCCC2)CC1,-79.5%,
O=C(CSc1ccc(Cl)cc1)NC1CC1,-72.4%,
CC1CCCC(C)N1C(=O)COC(=O)c1ccccc1C(=O)c1ccccc1 (stereo unspecified),-62.2%,
CCCCCCn1c(=O)n2n(c1=O)C[C@]1(OC(=O)NCc3ccc(OC)c(OC)c3)CN(S(=O)(=O)c3ccc(C)cc3)C[C@]1(O)C2,-93.1%,
CCN1C(=O)[C@H]2[C@@H](c3ccccc3)N[C@]3(CCCN(Cc4ccc(C)cc4)C3=O)[C@H]2C1=O,5.38%,
CC1=C(C(=O)N(C)C)CC(CC(=O)NCCN2CCOCC2)C(=O)N1Cc1ccccc1 (stereo unspecified),-32.8%,
Cc1ccc(CCNC(=O)CN2C(=O)CSc3ccc(S(=O)(=O)N4CCOCC4)cc32)cc1,-42.1%,
Cc1cc(C)nc(N/N=C/c2ccc([N+](=O)[O-])o2)n1,45%,
OCCC1CN(Cc2ccc3nsnc3c2)CCN1C1CCCC1 (stereo unspecified),49.4%,
CN(C(=O)COC(=O)Cn1cnc2c1c(=O)n(C)c(=O)n2C)C1(C#N)CCCCC1,,28.2 µM (active)
COc1ccc(Cl)cc1NC(=O)CN(C)C(=O)c1cn(-c2ccccc2)nc1-c1cccs1,4.43%,
COc1ccc(C(=O)NC(C)CCc2ccccc2)c(OC)c1 (stereo unspecified),17.8%,
Cc1cc(Cl)ccc1C(=O)C1CCCN(C(=O)c2ccc3c(c2)OCO3)C1 (stereo unspecified),0.924%,
CCOc1ncccc1C(=O)Nc1ccc(S(=O)(=O)Nc2nc(C)cc(C)n2)cc1,,10 µM (active)
CCOc1cc(/C=N/NC(=O)c2c(C)nc3ccc(Cl)cn23)ccc1O,-9.2%,
O=C(O)Cc1sc(-c2ccccc2)nc1-c1cccs1,,12.6 µM (active)
CC(OC(=O)c1cccnc1Cl)C(=O)NC1CCCCC1 (stereo unspecified),-7.18%,

SMILES,activation (cAMP increase),Potency
O=C(c1ccc(CS(=O)Cc2ccccc2Cl)o1)N1CCN(c2ccccc2)CC1 (stereo unspecified),-29.9%,
O=C(N=C1SC2CS(=O)(=O)CC2N1Cc1ccccc1)c1ccccc1 (stereo unspecified),-12.8%,
CCn1c(SCC(=O)NCC2CCCO2)nc2ccccc21 (stereo unspecified),11%,
C=CCn1c2ccccc2c2nnc(SCc3[nH]c(=O)[nH]c3C(=O)CCCCC(=O)OCC)nc21,,2 µM (active)
Cc1cccc(C(=O)NC2CCN(CC(=O)Nc3cccc(Cl)c3)CC2)c1,-42.7%,
CCN(CC)C(=O)c1sc2nc(-c3ccccc3)ccc2c1N,-3.88% [at 15.4 µM],
C/[N+]([O-])=C\c1ccc([N+](=O)[O-])o1,,28.2 µM (active)
CCOC(=O)C(=Cc1ccccc1)C(=O)c1ccccc1,-32.4%,
CC1C(C)N(C(=O)CCl)c2ccccc2N1C(=O)CCl (stereo unspecified),-0.561% [at 15.4 µM],
CCOc1ccc(S(=O)(=O)NCCC(=O)NNC(=O)c2ccc(F)cc2)cc1,6.08%,
CCc1cc(C(=O)N(CC)CC(=O)Nc2c(F)cccc2F)sc1C,-14.1%,
CC(Sc1cccc[n+]1[O-])C(=O)Nc1cccc(S(=O)(=O)N2CCOCC2)c1 (stereo unspecified),27.2% [at 15.4 µM],
COc1ccc(S(=O)(=O)N2CCN(CC(=O)N3CCNC3=O)CC2)cc1OC,-61.6%,
C[C@H]1NS(=O)(=O)c2cc(Cl)ccc2O[C@@H]1c1ccccc1,-56.1%,
c1ccc(Cn2nnc3c(NCC4CC4)ncnc32)cc1,2.75%,
O=NN(CCCl)C(=O)NCCc1cccc[n+]1[O-],-40.6%,
Cc1ccc(-c2ccc(CN3C(C)C(=O)N(Cc4cn(CCC5OCCCO5)nn4)CCS3(=O)=O)cc2)cc1 (stereo unspecified),-4.97%,
CC(C)NC(=O)Nc1ccc2c(c1)C(=O)N([C@H](C)CO)C[C@H](C)[C@@H](CN(C)Cc1ccc(C(F)(F)F)cc1)OCCCC[C@@H](C)O2,-39.1%,
Cn1c(=O)c2c(ncn2CC(=O)N/N=C/c2cn[nH]c2-c2ccc(F)cc2)n(C)c1=O,54.2% [at 15.4 µM],
CC1(C)CC(=O)C=C(c2ccc(COC(=O)c3cc(F)cc(F)c3)cc2)C1=O,-119%,
CCc1ccccc1NC(=O)CN1CCN(C(=O)c2cc(C3CC3)nn2-c2ccccc2)CC1,-23.3%,
Cc1onc(-c2ccccc2)c1-c1nnc(COC(=O)c2ccc(N(C)C)cc2)o1,-1.6%,
CSc1ncnc2c1ncn2CCCNCC1CCCCC1,-41.1%,
COc1ccc(CN2C[C@H]3CON(C)[C@H]3C[C@H]2c2ccc(-c3cccc(F)c3)cc2)cc1,-69.9%,

SMILES,activation (cAMP increase),Potency
COc1cccc(-n2c(=S)[nH]c3c(oc4ccccc43)c2=O)c1,,15.8 µM (active)
CNc1nc(-c2ccccc2)cc(-c2ccccc2)n1,-29%,
COc1cc2ccc(C(C)=O)c(O)c2cc1OC,15.1%,
O=C(NCCS(=O)(=O)N1CCN(c2ccccc2)CC1)c1cc(=O)c2ccccc2o1,-23.3%,
COc1ccc2c(c1)CCCO[C@]21O[C@H](CCO)C[C@H](O)[C@H]1O,-64.1%,
COc1ccc(OC)c(C(=O)NC2CCCc3c2cnn3-c2cc(C)cc(C)c2)c1 (stereo unspecified),-55.3%,
CCOC(=O)c1cc(-c2sc(NC(=O)c3ccccc3)nc2C)n(CCO)n1,-34%,
O=C(OCc1ccccc1)N1CCC2CC1c1cc(N3CCN(S(=O)(=O)c4cc(Cl)cc(Cl)c4)CC3)ccc12 (stereo unspecified),-22.3%,
C[C@H]1Cn2cnc(C(=O)N[C@@H](Cc3c[nH]c4ccccc34)C(=O)OC(C)(C)C)c2C(=O)N1,-4.83%,
Cc1ccc(S(=O)(=O)N2C[C@H]3n4c(=O)ccc(=O)n4C[C@H](OC(=O)NC4CCCC4)[C@@]3(O)C2)cc1,14.3%,
COc1ccc(C(=O)NC2=NCCS2)c(OC)c1,-28.3%,
O=C(COC(=O)/C=C/c1ccc(Cl)cc1)NC1CCS(=O)(=O)C1 (stereo unspecified),7.94%,
CSc1ncnc2c1ncn2CCCNCc1ccco1,-74.7%,
Cc1ccc(-c2ccc(C3=CC(=O)CC(C)(C)C3=O)cc2)cc1,-42%,
O=C1CC[C@@H](C(=O)N2CSC[C@@H]2C(=O)Nc2ccc(C(F)(F)F)cc2)N1,-72.2%,
O=C(CCc1ccc(O)cc1)NN=Cc1cc(Br)ccc1O,-4.34%,
C=CCn1nc(C(=O)OCC)cc1-c1sc(NC(=O)c2ccccc2)nc1C,-3.53%,
COc1cc2nnn(-c3ccncc3)c2cc1OC,-62.2%,
CC1(C2CC2)NC(=O)N(CC(=O)N2CCN(c3ccccc3F)CC2)C1=O (stereo unspecified),0.197%,
CCN(CC)C(=O)C1=C(C)N(Cc2ccccc2)C(=O)C(CC(=O)NC(c2ccccc2)c2ccccc2)C1 (stereo unspecified),-6.51%,
CCOc1ncccc1C(=O)Nc1ccc2c(c1)OCCO2,13.9%,
Cc1ccccc1-c1ccc2c(c1)O[C@@H](CN(C)Cc1ccc(C(=O)O)cc1)[C@@H](C)CN([C@H](C)CO)S2(=O)=O,9.04%,
COc1cccc(OCC(=O)NCCS(=O)(=O)N2CCN(c3ccccc3)CC2)c1,-6.99%,
O=Nc1c(O)cc(O)c2ccccc12,-21.6%,
